Records with an inconclusive call do not appear. The source made the active and inactive calls. Calls come from the whole dose curve; as a rule, active = well fitted inhibition curve with a large enough effect; inconclusive = small, poorly fitted or top-dose-only effect; inactive = no such curve, though single readings can be large or run the other way.
assay: Primary qHTS for small molecule stabilizers of the endoplasmic reticulum resident proteome: Secreted ER Calcium Modulated Protein (SERCaMP) assay (AID 1508630); conditions: SH-SY5Y GLuc-SERCaMP (Gaussia luciferase released on ER calcium loss) secretion, thapsigargin, luminescence; series mostly up to 38.4 µM; activity change, negative = inhibition: at the top concentration
Procedure, shortened: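 GLuc-SERCaMP-expressing SH-SY5Y cells, pretreated 16 h with compound, are challenged with thapsigargin to empty ER calcium stores; after 4 h, coelenterazine is added directly to the medium and luminescence is imaged.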
% is set by controls: 0 for no effect and ±100 for the full control effect.

Activity change, negative = inhibition, inactive:
CCNc1ncc2nc(-c3cn(C)c4ccccc34)c(=O)n(Cc3ccc(F)cc3)c2n1 -7.95%, N#CCCn1c(=O)c(-c2ccccc2)nc2cnc(Nc3ccccc3)nc21 180%, COc1cccc(-c2nccc(NCc3cccnc3)n2)c1 -0.367%, CN(C)c1ncc2nc(-c3cccs3)c(=O)n(-c3ccccc3)c2n1 43.3%, COc1ccc(-c2nc3cnc(OC)nc3n(C)c2=O)cc1 43%, COc1ncc2nc(-c3cccs3)c(=O)n(Cc3ccc(F)cc3)c2n1 36.2%, COc1cccc(Cn2c(=O)cnc3cnc(OC)nc32)c1 -1.92%, COCCn1c(=O)c(-c2cccs2)nc2cnc(OC)nc21 -1.58%, COc1ccc(CNc2ccnc(-c3c(C)noc3C)n2)c(OC)c1 13.6%, COc1cccc(Cn2c(=O)cnc3cnc(OCc4ccccc4)nc32)c1 -12.8%, Cc1cnc(CNc2ncnc3ccc(-c4ccc5c(c4)OCO5)cc23)cn1 -24.7%, CNc1nc(-c2c(C)noc2C)nc2ccccc12 11.8%, N#Cc1cccc(-c2nccc(NCc3ccccc3)n2)c1 -8.3%, COc1ccccc1CNc1cc(-c2ccccc2C(F)(F)F)ncn1 121%, COc1cccc(Cn2c(=O)c(-c3cccs3)nc3cnc(OCc4ccccc4)nc32)c1 20.1%, c1ccc(CNc2ncncc2-c2ccc3c(c2)OCO3)cc1 51%, Cc1noc(C)c1-c1nc(Nc2ccc(F)cc2)c2ccccc2n1 15.2%, COc1ccc(CNc2ccnc(-c3ccccc3OC)n2)c(OC)c1 -21.7%, Cn1c(=O)c(-c2ccc(F)cc2)nc2cnc(N3CCOCC3)nc21 -13.2%, O=c1c(CCc2ccccc2)nc2cnc(N3CCOCC3)nc2n1CCc1ccccc1 19.8%, N#Cc1ccccc1-c1ccc2ncnc(NC3CC3)c2c1 -18.2%, COc1cccc(Cn2c(=O)c(-c3cccs3)nc3cncnc32)c1 -7.4%, O=c1c(-c2ccc(F)cc2)nc2cncnc2n1-c1ccccc1 -11%, O=c1c(-c2ccc(Cl)cc2)nc2cnc(Nc3ccccc3)nc2n1C[C@H]1CCCO1 19.1%, COc1ccccc1-c1cncnc1NCc1cnc(C)cn1 40%, CN(C)Cc1ccccc1-c1nc(NC2CC2)c2ccccc2n1 -26.9%, CCNc1ncc2nc(-c3ccccc3)c(=O)n(CCOC)c2n1 -3.63%, CN(Cc1ccco1)c1ncnc2ccc(-c3ccccc3C#N)cc12 -7.32%, CCNc1ncc2nc(-c3ccc(F)cc3)c(=O)n(C[C@H]3CCCO3)c2n1 -15.9%, Cc1cnc(CNc2nc(-c3ccccc3C(F)(F)F)nc3ccccc23)cn1 19.9%, CS(=O)(=O)Nc1cccc(-c2nccc(Nc3ccc(F)cc3)n2)c1 -25.8%, CCNc1ncc2nc(-c3cc(F)cc(F)c3)c(=O)n(CCc3ccccc3)c2n1 -19.8%, COc1cccc(-c2cc(NCc3ccccc3)ncn2)c1 -6.09%, c1ccc(CNc2ncncc2-c2cccnc2)cc1 7.24%, COc1ccc(-c2nc3cnc(OC)nc3n(CCC#N)c2=O)cc1 18.4%, N#Cc1cccc(-c2nccc(NCc3cccs3)n2)c1 -3.02%, Cc1ccccc1-c1cncnc1NCc1cccnc1 29.4%, COc1ccc(Oc2ncc3nc(-c4cn(C)c5ccccc45)c(=O)n(C)c3n2)cc1 11.1%, CN(C)c1ccc(-c2cncnc2N(C)Cc2ccco2)cc1 -17%, COc1ncc2nc(-c3cn(C)c4ccccc34)c(=O)n(CCC#N)c2n1 12.2%

— PubChem BioAssay (NCATS)
